Among the data in PubChem BioAssay (Tox21) are Potency and outcome values, retold here.

A number with no mark means an inactive call. Records with an inconclusive call do not appear. Calls of active or inactive are those of the source. Unless noted, the call rests on the fitted dose curve; in most records, active means well fitted curve in the direction sought with a large enough effect in the repeat runs; inconclusive means weak or mixed curves; inactive means no such curve, though single readings can be large; an effect the other way counts as inactive or inconclusive.

Experiment [1] in a line: qHTS RealTime-Glo MT Cell Viability Assay in HEK293 cells - 8 hour (AID 1224887). Further: nearly all actives have a fitted effect of over 50% in size. Further: potency means the concentration at half of the fitted maximal effect. In outline: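 HEK293 + NanoLuc + prosubstrate, 600 cells/well; 5 h, 37 C/5% CO2; compound 23 nL in DMSO by pintool; 37 C; luminescence read at 0, 8, 16, 24, 32 and 40 h time points.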
(In general: In qHTS, concentration-response curves come from the screen itself.)

Experiment [2] in a line: A CellTox Green Cytotoxicity Assay to monitor cytotoxicity in HEK293 cells - 16 hour (AID 1224888). Further: nearly all actives have a fitted effect of over 35% in size. Further: potency means the concentration at half of the fitted maximal effect. In outline:
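Tox21 screen in HEK293: membrane-impermeant cyanine dye fluoresces on binding dead-cell DNA; compound pinned 5 h post-seeding, plates held at 37 C, signal read repeatedly through 40 h.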

Experiment [3] is described as follows: qHTS RealTime-Glo MT Cell Viability Assay in HepG2 cells - 0 hour (AID 1224889). Further: nearly all actives have a fitted effect of over 50% in size. The essentials: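 Compound treatment began 5 h after plating HepG2 cells (600/well) with NanoLuc luciferase and prosubstrate. Plates stayed at 37 C for 40 h; luminescence was captured at six time points, 0 h through 40 h.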
Experiment [4] can be described thus: A CellTox Green Cytotoxicity Assay to monitor cytotoxicity in HepG2 cells - 8 hour (AID 1224890). Further: nearly all actives have a fitted effect of over 45% in size. Further: potency means the concentration at half of the fitted maximal effect. In outline:
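Measurements at 0, 8, 16, 24, 32 and 40 h of treatment captured CellTox Green fluorescence in HepG2 cells that had been co-plated with reagent and preincubated 5 h at 37 C/5% CO2.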

Experiment [5] is described as follows: qHTS assay to identify small molecule antagonists of the estrogen receptor alpha (ER-alpha) signaling pathway using the BG1 cell line in the presence of 0.1 nM 17-beta-estradiol - cell viability counter screen (AID 1259241). Further: nearly all actives have a fitted effect of over 40% in size. The essentials:
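Cells were plated and left 24 hr, compounds in DMSO were pinned in, 17beta-estradiol was added to 0.1 nM final, and after 22 hr CellTiter-Fluor reagent was added for 30 min before fluorescence was read.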

A short description of experiment [6]: qHTS assay to identify small molecule antagonists of the androgen receptor (AR) signaling pathway using the MDA cell line in the presence of 0.5 nM R1881 - cell viability counter screen (AID 1259242). Further: nearly all actives have a fitted effect of over 45% in size. In outline:
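Concentration-response screen of compounds for toxicity in MDA-kb2 reporter cells: 16 hr at 37C with 0.5 nM R1881, endpoint live-cell protease fluorescence measured in the reporter wells.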

Experiment [7] concerns the target Estrogen receptor (Homo sapiens) (UniProt P03372). Description: qHTS assay to identify small molecule antagonists of the estrogen receptor alpha (ER-alpha) signaling pathway using the BG1 cell line in the presence of 0.1 nM 17-beta-estradiol (AID 1259244). Further: nearly all actives have a fitted effect of over 50% in size. The essentials:
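Compounds were tested against 0.1 nM (final) 17beta-estradiol in VM7Luc4E2 cells, which express full-length ER-alpha and an ERE-luciferase reporter; luminescence was recorded following 22 h exposure.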

A short description of experiment [8]: qHTS assay to identify small molecule HDAC inhibitors (AID 1259364). Further: potency means the concentration at half of the fitted maximal effect.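 Further: wild-type HCT-116 cells with endogenous class I/II HDAC activity; nearly all actives have a fitted effect of over 45% in size.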 In outline: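 Screening used wild-type human colon HCT-116 cells incubated overnight, dosed with compounds for 2 hours, and assayed with a homogeneous luminogenic HDAC I/II reagent for 30 minutes at room temperature.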
Experiment [9] in a line: qHTS assay to identify small molecule HDAC inhibitors - cell viability counter screen (AID 1259365). Further: series mostly up to about 92 µM; nearly all actives have a fitted effect of over 50% in size. The essentials:
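Counter screen in wild-type HCT-116 cells: compounds dissolved in DMSO are pin-transferred onto overnight-plated cells and left 2hr at 37C. ATP-based CellTiter-Glo luminescence then measures viable cells.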

Experiment [10] is described as follows: qHTS assay to identify small molecule agonists of the sonic hedgehog signaling (Shh) pathway - cell viability counter screen (AID 1259366). Further: nearly all actives have a fitted effect of over 50% in size. In outline:
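Cells are plated at 2,000 per well and left 4hr at 37C, 5% CO2 before compound addition. After 23hr of treatment, CellTiter-Fluor reagent is added for 1hr at 37C and fluorescence is measured.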

The nature of experiment [11]: qHTS assay to identify small molecule antagonists of the sonic hedgehog signaling (Shh) pathway - cell viability counter screen (AID 1259367). Further: nearly all actives have a fitted effect of over 55% in size. In outline: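 Tox21 library chemicals were tested on a Gli1-Luc NIH/3T3 clone (2,000 cells/well) stimulated by conditioned medium; viability was quantified as fluorescence from CellTiter-Fluor reagent added at 23 hr.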
Experiment [12] can be described thus: qHTS assay to identify small molecule agonists of the sonic hedgehog signaling (Shh) pathway (AID 1259368; calls by dose curve;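 further: NIH/3T3-derived 3T3Gli1-Luc cells carrying a stable Gli1-driven firefly luciferase reporter; series mostly up to about 92 µM; nearly all actives have a fitted effect of over 15% in size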). The essentials:
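Hedgehog pathway agonism scored by increased firefly luciferase luminescence in 3T3Gli1-Luc cells treated 24 hr at 37 C; detection used a 30 min room-temperature reagent incubation.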

The nature of experiment [13]: qHTS assay to identify small molecule antagonists of the sonic hedgehog signaling (Shh) pathway (AID 1259369; calls by dose curve; further: nearly all actives have a fitted effect of over 45% in size). The essentials: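 NIH/3T3 stable Gli1-Luc clone, 2,000 cells/well, 4hr settle; cpd + conditioned medium 24hr; Luc reagent 30min RT; luminescence.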
Experiment [14] deals with Estrogen receptor beta (Homo sapiens) (UniProt Q92731). Description: qHTS assay to identify small molecule agonists of the estrogen receptor beta (ER-beta) signaling pathway (AID 1259377; active means well fitted activation curve with a large enough effect in the signal ratio in the repeat runs, not every such curve was filed as active; the % refers to the signal ratio). In outline:
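Agonist mode cell assay in GripTite HEK293T cells expressing an ER-beta fusion that drives beta-lactamase from an Upstream Activator Sequence; 16 hr compound exposure at 37C, then 2 h LiveBLAzer B/G FRET substrate at room temperature, fluorescence read-out.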

For experiment [15] the target is unchanged. Description: qHTS assay to identify small molecule antagonists of the estrogen receptor beta (ER-beta) signaling pathway (AID 1259378; active means well fitted inhibition curve with a large enough effect in the signal ratio in the repeat runs, not every such curve was filed as active; the % refers to the signal ratio). In outline:
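ER-beta-UAS-bla HEK293T cells in 2% charcoal-stripped FBS medium treated with compound plus 1nM final 17-beta-estradiol for 16 hr at 37C. Beta-lactamase reporter read by FRET substrate fluorescence after 2 hours at room temperature.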

The nature of experiment [16]: qHTS assay to identify small molecule agonists of the estrogen receptor beta (ER-beta) signaling pathway - cell viability counter screen (AID 1259380). Further: nearly all actives have a fitted effect of over 30% in size. In outline: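 Measured: luminescence from CellTiter-Glo after 30 min at room temperature, added to wells already read for the LiveBLAzer FRET reporter (2 hr substrate); ER-beta-UAS-bla HEK293T cells had 16 hr compound treatment at 37C, 5% CO2.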

The target of experiment [17] is Androgen receptor (Homo sapiens) (UniProt P10275). Description: qHTS assay to identify small molecule agonists of the androgen receptor (AR) signaling pathway in the presence of an antagonist (AID 1259381; calls by dose curve; further: nearly all actives have a fitted effect of over 15% in size). In outline: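 Luminescent ONE-Glo read, 30min at room temperature, follows 16hr compound exposure (15 concentrations) of MDA-kb2 cells at 37C, 0% CO2, with nilutamide added at 3.0uM final.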

For experiment [18] the target is unchanged. Description: qHTS assay to identify small molecule antagonists of the androgen receptor (AR) signaling pathway using the MDA cell line in the presence of 0.5 nM R1881 (AID 1259243). Further: nearly all actives have a fitted effect of over 50% in size. The essentials:
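With R1881 held at 0.5 nM (final), compound effects on MMTV-luciferase expression in MDA-kb2 cells were scored by luminescence after a 16 hr, 37C incubation.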

The nature of experiment [19]: qHTS assay to identify small molecule agonists of the androgen receptor (AR) signaling pathway in the presence of an antagonist - cell viability counter screen (AID 1259379).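 Further: MDA-kb2 human breast cancer cells carrying an MMTV luciferase reporter; series mostly up to about 92 µM; nearly all actives have a fitted effect of over 25% in size.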 The essentials:
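MDA-kb2 viability measured by CellTiter-Fluor fluorescence in the same wells as the luciferase signal; nilutamide 3.0uM final; 15-point compound titration; 16 hr at 37C.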

Chain of Androgen receptor (Homo sapiens) (P10275 whole entry, looked up): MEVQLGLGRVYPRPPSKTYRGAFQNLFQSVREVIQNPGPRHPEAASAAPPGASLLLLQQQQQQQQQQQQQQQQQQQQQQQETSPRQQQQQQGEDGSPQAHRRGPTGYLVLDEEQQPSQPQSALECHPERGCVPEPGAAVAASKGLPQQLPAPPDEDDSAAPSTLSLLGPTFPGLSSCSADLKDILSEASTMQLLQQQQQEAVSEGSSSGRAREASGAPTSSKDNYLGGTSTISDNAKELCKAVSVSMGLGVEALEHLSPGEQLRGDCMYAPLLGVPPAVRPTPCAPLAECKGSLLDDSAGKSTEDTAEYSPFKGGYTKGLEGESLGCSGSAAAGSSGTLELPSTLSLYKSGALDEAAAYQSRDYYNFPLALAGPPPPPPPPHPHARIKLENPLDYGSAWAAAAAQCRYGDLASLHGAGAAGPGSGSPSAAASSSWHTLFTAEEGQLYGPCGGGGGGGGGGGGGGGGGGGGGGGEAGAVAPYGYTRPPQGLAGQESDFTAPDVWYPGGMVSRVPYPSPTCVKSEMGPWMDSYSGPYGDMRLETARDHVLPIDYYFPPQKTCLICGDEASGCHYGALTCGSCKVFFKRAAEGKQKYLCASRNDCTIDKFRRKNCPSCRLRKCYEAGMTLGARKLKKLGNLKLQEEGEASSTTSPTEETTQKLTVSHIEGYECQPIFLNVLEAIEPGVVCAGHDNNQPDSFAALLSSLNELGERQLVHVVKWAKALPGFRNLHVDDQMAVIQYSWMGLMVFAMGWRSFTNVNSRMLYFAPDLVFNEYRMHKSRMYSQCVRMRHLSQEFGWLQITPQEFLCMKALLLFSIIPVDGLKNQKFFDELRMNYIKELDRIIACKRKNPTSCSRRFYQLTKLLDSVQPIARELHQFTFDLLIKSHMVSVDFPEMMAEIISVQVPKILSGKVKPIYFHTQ
Chain of Estrogen receptor beta (Homo sapiens) (Q92731 whole entry, looked up, the tested form may be a part): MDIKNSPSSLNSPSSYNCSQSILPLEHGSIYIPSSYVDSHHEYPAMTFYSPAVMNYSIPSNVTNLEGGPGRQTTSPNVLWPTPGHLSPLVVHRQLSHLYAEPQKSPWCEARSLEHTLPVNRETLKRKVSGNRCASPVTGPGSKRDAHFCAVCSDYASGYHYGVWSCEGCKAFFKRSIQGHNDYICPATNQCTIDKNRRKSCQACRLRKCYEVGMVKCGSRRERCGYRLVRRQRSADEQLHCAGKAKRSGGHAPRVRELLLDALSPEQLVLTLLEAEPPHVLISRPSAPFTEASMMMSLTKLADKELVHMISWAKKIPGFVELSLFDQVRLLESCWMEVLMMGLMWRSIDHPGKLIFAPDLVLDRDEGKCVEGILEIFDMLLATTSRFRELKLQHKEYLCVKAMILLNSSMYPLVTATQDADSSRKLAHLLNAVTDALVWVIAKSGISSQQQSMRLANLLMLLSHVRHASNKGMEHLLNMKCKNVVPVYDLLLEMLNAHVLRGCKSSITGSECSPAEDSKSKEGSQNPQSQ
Chain of Estrogen receptor (Homo sapiens) (P03372 whole entry, looked up): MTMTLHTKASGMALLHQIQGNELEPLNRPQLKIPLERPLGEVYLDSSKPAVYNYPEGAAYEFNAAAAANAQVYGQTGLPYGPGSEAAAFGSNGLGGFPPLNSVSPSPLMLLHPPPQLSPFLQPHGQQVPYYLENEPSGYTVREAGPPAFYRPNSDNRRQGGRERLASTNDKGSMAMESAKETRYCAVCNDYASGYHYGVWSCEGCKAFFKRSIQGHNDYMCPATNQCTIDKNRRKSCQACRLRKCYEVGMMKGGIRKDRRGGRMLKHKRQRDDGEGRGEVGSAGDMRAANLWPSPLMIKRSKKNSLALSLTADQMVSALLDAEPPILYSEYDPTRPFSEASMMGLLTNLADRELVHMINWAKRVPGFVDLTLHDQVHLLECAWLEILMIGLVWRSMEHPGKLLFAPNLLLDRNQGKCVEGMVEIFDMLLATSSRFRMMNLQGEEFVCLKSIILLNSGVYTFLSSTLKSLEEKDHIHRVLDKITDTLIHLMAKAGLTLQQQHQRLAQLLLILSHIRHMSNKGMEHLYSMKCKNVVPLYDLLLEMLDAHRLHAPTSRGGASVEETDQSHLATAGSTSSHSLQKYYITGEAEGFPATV

Turning to `Nc1ccc(F)c([N+](=O)[O-])c1`, the Potency result in experiment [1], in experiment [2], in [3], in experiment [4], in [5] and in [6] was “inactive” throughout. Besides, the Potency entry in experiment [7], in experiment [8], in experiment [9], in [10], in experiment [11] and in [12] was “inactive” each time. Moreover, the Potency result in [13], in experiment [15] and in experiment [16] was “inactive” in each case. Moreover, the result in experiment [14] was inactive.
On to `c1ccc2c(c1)-c1ccc3ccc4cccc5cc-2c1c3c45`, for which the Potency result in experiment [1], in experiment [2], in [3], in experiment [4], in experiment [5] and in [8] was “inactive” each time. Further, the Potency entry in experiment [9], in [12], in [16] and in [17] was “inactive” in each case.
Turning to `NC(=O)C1CO1` (stereo not given), the Potency entry in [1], in experiment [2], in experiment [3], in experiment [4], in experiment [6] and in experiment [18] was “inactive” in each case. Further, the Potency entry in experiment [7], in experiment [8], in [9], in [10], in experiment [11] and in experiment [12] was “inactive” throughout. Also, the Potency entry in experiment [13], in experiment [15] and in experiment [19] was “inactive” in each case. Besides, the call in experiment [14] was inactive.
Consider `Cn1c(=O)[nH]c2ncn(C)c2c1=O`, for which the Potency entry in [1], in experiment [2], in [3], in experiment [4], in [6] and in [18] was “inactive” in each case. Besides, the Potency entry in experiment [7], in [8], in experiment [9], in experiment [10], in [11] and in [12] was “inactive” in each case. In addition, the Potency result in experiment [13], in [16] and in experiment [17] was “inactive” throughout.
With `c1ccc2cc3c4ccccc4c4ccccc4c3cc2c1`, the Potency entry in [1], in experiment [2], in experiment [3], in [4], in experiment [5] and in experiment [6] was “inactive” throughout. For the same compound, the Potency result in experiment [8], in [10], in [11], in [12], in experiment [13] and in experiment [15] was “inactive” in each case. Further, the Potency entry in experiment [16] is “inactive”. Besides, the result in experiment [14] was inactive.
In the case of `c1ccc(-c2nc3ccccc3[nH]2)cc1`, the Potency was 21.9 µM (active) in experiment [1] and 2.43 µM (active) in experiment [8]. For the same compound, the Potency result in [2], in experiment [3], in [4], in experiment [5], in experiment [6] and in [7] was “inactive” each time. Further, the Potency entry in experiment [9], in experiment [10], in [11], in [12] and in experiment [15] was “inactive” in each case. The result in experiment [14] was inactive.
Consider `Nc1cc([N+](=O)[O-])ccc1Cl`, for which the Potency result in experiment [1], in experiment [2], in experiment [3], in experiment [4], in [5] and in [6] was “inactive” each time. Besides, the Potency result in [8], in [9], in experiment [10], in experiment [11], in experiment [12] and in experiment [13] was “inactive” in each case. The Potency result in [15] and in experiment [17] was “inactive” in each case. In experiment [14], the compound was classed as inactive.
As for `CCCCCCCCCC[N+](C)(CCCCCCCCCC)CCC[Si](OC)(OC)OC`, the Potency is 19.5 µM (active) in experiment [1], 49 µM (active) in experiment [2] and 43.6 µM (active) in experiment [4]. The Potency entry in experiment [3], in [5], in [7], in [8], in experiment [12] and in experiment [15] was “inactive” in each case. Further, the outcome in [14] was inactive.
